Results published in PubChem BioAssay (Tox21).
Where “and” joins values, the source holds several entries; their conditions need not be identical. Equal values may be shown once. Results filed as inconclusive are left out. A structure can be active in one record and inactive in another. Calls of active or inactive are those of the source. Unless noted, calls come from the whole dose curve; as a rule, active = well fitted curve in the direction sought with a large enough effect in the repeat runs; inconclusive = weak or mixed curves; inactive = no such curve, though single readings can be large; an effect the other way counts as inactive or inconclusive.

Columns and labels:
[1] = qHTS assay to identify small molecule agonists of the estrogen receptor alpha (ER-alpha) signaling pathway in the presence of an antagonist - cell viability counter screen (AID 1259386);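 note: cells exposed to compounds for 22 h at 37 °C before the viability read; nearly all actives have a fitted effect of over 30% in size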; note: potency is the fitted concentration of half-maximal effect
Summary of the method: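 Viability counter screen using VM7Luc4E2 (full-length ER-alpha, four ERE-luciferase). The cells were treated with compounds alongside ICI-182,780 10.0nM for 22hr, and live-cell protease fluorescence was quantified with CellTiter-Fluor.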

[2] = target: Progesterone receptor (Homo sapiens) (UniProt P06401); assay: qHTS assay to identify small molecule agonists of the progesterone receptor (PR) signaling pathway (AID 1346784; calls by dose curve; note: nearly all actives have a fitted effect of over 30% in size)
Summary of the method: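 Reporter assay, GripTite PR-UAS-bla HEK 293T cells: 16 hr exposure to DMSO-dissolved compounds at 37C, 5% CO2, in steroid-depleted (2% charcoal-stripped FBS) medium; beta-lactamase measured by FRET fluorescence.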

[3] = target: Progesterone receptor (Homo sapiens) (UniProt P06401); assay: qHTS assay to identify small molecule antagonists of the progesterone receptor (PR) signaling pathway (AID 1346795; active = well fitted inhibition curve with a large enough effect in the signal ratio in the repeat runs, not every such curve was filed as active; the % refers to the signal ratio; note: potency is the fitted concentration of half-maximal effect)
Summary of the method: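 Stimulus R5020 at 1 nM final; cells HEK293T PR-UAS-bla; medium with 2% charcoal-stripped FBS; compound exposure 16 hr at 37C, 5% CO2; detection by FRET beta-lactamase substrate, 2 hr, room temperature.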

[4] = qHTS assay to identify small molecule antagonists of the TGF-beta/Smad signaling pathway - cell viability counter screen (AID 1346824); note: nearly all actives have a fitted effect of over 50% in size
Summary of the method: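 Cytotoxicity counter-screen run in the same wells as the beta-lactamase Smad reporter read: CellTiter-Glo luminescence after 30 min at room temperature. HEK 293T SBE-bla cells had 5 hr compound exposure at 37 C with TGF-beta1 (0.25 ng/mL stock).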

[5] = qHTS assay to identify small molecule agonists of the TGF-beta/Smad signaling pathway (AID 1346859; active = well fitted activation curve with a large enough effect in the signal ratio in the repeat runs, not every such curve was filed as active; the % refers to the signal ratio; note: series mostly up to about 77 µM)
Summary of the method: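 Screening used HEK 293T SBE-bla cells at 4,000/well. Test agents: 5 hr, 37 C. Detection: FRET substrate, 2 hr RT, then excitation 405 nm with emissions at 460 and 530 nm.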

[6] = target: Thyrotropin-releasing hormone receptor (Homo sapiens) (UniProt P34981); assay: qHTS assay to identify small molecule antagonists of the thyrotropin-releasing hormone receptor (TRHR) signaling pathway (AID 1346877; active = well fitted inhibition curve with a large enough effect in the repeat runs, not every such curve was filed as active; note: series mostly up to about 51 µM)
Summary of the method: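 Following an 18 h incubation at 37 °C and a 2 h calcium dye load, TRHR-HEK293 cells were exposed to compound (5 min, room temperature) and challenged with TRH, 1 nM final.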

[7] = target: Thyrotropin-releasing hormone receptor (Homo sapiens) (UniProt P34981); assay: qHTS assay to identify small molecule agonists of the thyrotropin-releasing hormone receptor (TRHR) signaling pathway (AID 1346891; calls by dose curve; note: series mostly up to about 58 µM)
Summary of the method: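 Readout was intracellular calcium fluorescence in TRHR-Hek293 cells. Cells were incubated 18 h, dye-loaded 2 h at 37 °C, and treated with compound in agonist mode.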

[8] = Caspase-3/7 induction in CHO-K1 cells by small molecules, qHTS cell viability counter screen (AID 1346979); note: nearly all actives have a fitted effect of over 35% in size; note: potency is the fitted concentration of half-maximal effect
Summary of the method: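 Following a 5hr settling period, CHO-K1 cells at 1,500 per well received DMSO-dissolved compounds. Cell viability was quantified 16hr later by CellTiter-Fluor fluorescence, measured after 1hr with reagent at 37C.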

[9] = Caspase-3/7 induction in CHO-K1 cells by small molecules, qHTS assay (AID 1346980); note: nearly all actives have a fitted effect of over 15% in size
Summary of the method: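 Luminescent Caspase-Glo 3/7 read (30min, room temperature) quantified apoptosis induction. Cells were wild-type CHO-K1, treated with compound for 17hr at 37 C and 5% CO2.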

[10] = target: Nuclear receptor subfamily 1 group I member 2 (Homo sapiens) (UniProt O75469); assay: Human pregnane X receptor (PXR) small molecule agonists, qHTS assay (AID 1346982); note: nearly all actives have a fitted effect of over 35% in size; note: potency is the fitted concentration of half-maximal effect
Summary of the method: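 Compound-induced hPXR transactivation of a CYP3A4 luciferase reporter was scored in HepG2 PXR-Luc cells over 24 hr at 37 C, 5% CO2, by luminescence.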

[11] = target: Acetylcholinesterase (Homo sapiens) (UniProt P22303); assay: Acetylcholinesterase (AChE) small molecule antagonists: colormetric cell-based qHTS assay (AID 1347395; calls by dose curve; note: nearly all actives have a fitted effect of over 30% in size; note: potency is the fitted concentration of half-maximal effect)
Summary of the method: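 After overnight attachment at 37 C, SH-SY5Y cells get 30 min compound exposure; detection cocktail (acetylthiocholine, DTNB) then incubates 90 min at 37 C, and absorbance reflects AChE-generated thiocholine.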

[12] = target: Acetylcholinesterase (Homo sapiens) (UniProt P22303); assay: Acetylcholinesterase (AChE) small molecule antagonists: enzyme-based qHTS assay (AID 1347397; calls by dose curve; note: nearly all actives have a fitted effect of over 55% in size; note: potency is the fitted concentration of half-maximal effect); settings: Potency: AChE enzyme activity inhibition
Summary of the method: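 Absorbance-based detection of thiocholine with DTNB served as the read-out. Recombinant human AChE was exposed to compound for 30 min at RT before a 10 min RT incubation with acetylthiocholine.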

[13] = qHTS assay to identify small molecule antagonists of the progesterone receptor (PR) signaling pathway - cell viability counter screen (AID 1346798); note: series mostly up to about 92 µM; nearly all actives have a fitted effect of over 50% in size
Summary of the method: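 In the same plates used for the beta-lactamase readout, cell viability of compound- and R5020-treated PR-UAS-bla HEK293T cells (16 hr, 37C) was assessed by CellTiter-Glo luminescence.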

[14] = qHTS assay to identify small molecule agonists of the progesterone receptor (PR) signaling pathway - cell viability counter screen (AID 1346799; calls by dose curve; note: nearly all actives have a fitted effect of over 45% in size)
Summary of the method: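 Multiplexed viability read: CellTiter-Glo luminescence, 30 min RT, following LiveBLAzer FRET measurement on PR-UAS-bla HEK293T cells exposed to compounds 16 hr.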

[15] = qHTS assay to identify small molecule agonists of the TGF-beta/Smad signaling pathway - cell viability counter screen (AID 1346829); note: nearly all actives have a fitted effect of over 45% in size; note: potency is the fitted concentration of half-maximal effect
Summary of the method: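 SBE-bla HEK 293T cells plated overnight, compound exposure 5 hr at 37 C. Viability read in the same wells by CellTiter-Glo luminescence after 30 min at room temperature, following the beta-lactamase read.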

[16] = Human pregnane X receptor (PXR) small molecule agonists, qHTS cell viability counter screen (AID 1346977); note: nearly all actives have a fitted effect of over 50% in size; note: potency is the fitted concentration of half-maximal effect
Summary of the method: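 In each well, the PXR reporter HepG2 line was checked for viability: CellTiter-Fluor reagent added 23hr post-dosing, fluorescence read after 1hr incubation at 37C.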

[17] = Caspase-3/7 induction in HepG2 cells by small molecules, qHTS cell viability counter screen (AID 1346981); note: nearly all actives have a fitted effect of over 30% in size; note: potency is the fitted concentration of half-maximal effect
Summary of the method: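 Viability determined by CellTiter-Fluor fluorescence in HepG2 wells also used for the luminescent Caspase-Glo 3/7 read. Compounds were present for 16 hr at 37 C, 5% CO2 before reagent addition.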

[18] = Caspase-3/7 induction in HepG2 cells by small molecules, qHTS assay (AID 1346978); note: nearly all actives have a fitted effect of over 15% in size
Summary of the method: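 Caspase-3/7 induction was measured by Caspase-Glo 3/7 luminescence (30 min, room temperature) after a 17 hr compound exposure of wild-type HepG2 cells seeded at 2,000 per well and pre-incubated 5 hr.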

[19] = target: Nuclear receptor subfamily 1 group I member 2 (Rattus norvegicus) (UniProt Q9R1A7); assay: Rat pregnane X receptor (rPXR) activation by small molecules, qHTS assay (AID 1346983); settings: rPXR luciferase reporter cells, One-Glo luminescence, 24 h; max activation: stronger effect = higher value; note: nearly all actives have a fitted effect of over 20% in size; note: potency is the fitted concentration of half-maximal effect
Summary of the method: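 Luminescent readout (One-Glo luciferase, 30 min room temperature) followed 24 hr compound treatment at 37 C of rPXR cells plated 2,000 per well and preincubated 5hr; qHTS format with compounds delivered in DMSO.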

[20] = target: Nuclear receptor subfamily 1 group I member 2 (Homo sapiens) (UniProt O75469); assay: CYP3A4 induction through human pregnane X receptor (PXR) by small molecules, qHTS assay (AID 1346984); note: nearly all actives have a fitted effect of over 40% in size
Summary of the method: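 Readings come from a luciferase reporter: DPX-2 cells, which are HepG2 cotransfected with PXR and a CYP3A4-promoter construct, were exposed to test compounds for 24 h at 37C before One-Glo detection.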
% is set by controls: 0 for no effect and ±100 for the full control effect.

Nuclear receptor subfamily 1 group I member 2 (Rattus norvegicus), sequence (Q9R1A7 whole entry, looked up): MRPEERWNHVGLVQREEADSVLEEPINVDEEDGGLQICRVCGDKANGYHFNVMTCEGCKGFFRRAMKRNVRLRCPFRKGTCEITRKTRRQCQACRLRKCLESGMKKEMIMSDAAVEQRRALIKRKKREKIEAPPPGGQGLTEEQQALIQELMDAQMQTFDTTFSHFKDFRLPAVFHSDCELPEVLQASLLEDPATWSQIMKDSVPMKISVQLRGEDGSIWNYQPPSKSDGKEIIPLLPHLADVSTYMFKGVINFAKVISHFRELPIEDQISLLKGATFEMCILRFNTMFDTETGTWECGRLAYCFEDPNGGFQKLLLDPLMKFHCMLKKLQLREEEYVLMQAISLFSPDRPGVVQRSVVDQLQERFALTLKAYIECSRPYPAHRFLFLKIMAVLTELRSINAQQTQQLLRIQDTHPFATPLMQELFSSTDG
Nuclear receptor subfamily 1 group I member 2 (Homo sapiens), sequence (O75469 whole entry, looked up): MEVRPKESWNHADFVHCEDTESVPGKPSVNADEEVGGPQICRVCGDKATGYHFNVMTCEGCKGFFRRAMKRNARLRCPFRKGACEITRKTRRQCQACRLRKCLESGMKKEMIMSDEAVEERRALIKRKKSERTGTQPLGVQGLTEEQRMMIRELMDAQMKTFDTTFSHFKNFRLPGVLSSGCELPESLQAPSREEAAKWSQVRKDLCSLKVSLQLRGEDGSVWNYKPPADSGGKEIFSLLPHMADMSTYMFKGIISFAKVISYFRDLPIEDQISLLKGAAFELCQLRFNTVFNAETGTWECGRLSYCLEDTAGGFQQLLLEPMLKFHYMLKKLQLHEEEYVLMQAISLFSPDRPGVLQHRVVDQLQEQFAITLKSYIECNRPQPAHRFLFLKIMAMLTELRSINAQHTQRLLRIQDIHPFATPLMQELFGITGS
Thyrotropin-releasing hormone receptor (Homo sapiens), sequence (P34981 whole entry, looked up): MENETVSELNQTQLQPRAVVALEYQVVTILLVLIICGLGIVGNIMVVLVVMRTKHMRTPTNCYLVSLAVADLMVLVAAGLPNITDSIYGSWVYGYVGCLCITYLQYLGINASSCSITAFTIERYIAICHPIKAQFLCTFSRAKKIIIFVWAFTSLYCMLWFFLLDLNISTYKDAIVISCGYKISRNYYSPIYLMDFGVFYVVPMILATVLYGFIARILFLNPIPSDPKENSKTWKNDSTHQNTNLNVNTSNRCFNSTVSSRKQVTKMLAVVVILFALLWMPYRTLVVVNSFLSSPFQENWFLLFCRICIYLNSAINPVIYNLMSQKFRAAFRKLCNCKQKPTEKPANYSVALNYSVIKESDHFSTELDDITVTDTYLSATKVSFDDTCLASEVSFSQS
Acetylcholinesterase (Homo sapiens), sequence (P22303 whole entry, looked up): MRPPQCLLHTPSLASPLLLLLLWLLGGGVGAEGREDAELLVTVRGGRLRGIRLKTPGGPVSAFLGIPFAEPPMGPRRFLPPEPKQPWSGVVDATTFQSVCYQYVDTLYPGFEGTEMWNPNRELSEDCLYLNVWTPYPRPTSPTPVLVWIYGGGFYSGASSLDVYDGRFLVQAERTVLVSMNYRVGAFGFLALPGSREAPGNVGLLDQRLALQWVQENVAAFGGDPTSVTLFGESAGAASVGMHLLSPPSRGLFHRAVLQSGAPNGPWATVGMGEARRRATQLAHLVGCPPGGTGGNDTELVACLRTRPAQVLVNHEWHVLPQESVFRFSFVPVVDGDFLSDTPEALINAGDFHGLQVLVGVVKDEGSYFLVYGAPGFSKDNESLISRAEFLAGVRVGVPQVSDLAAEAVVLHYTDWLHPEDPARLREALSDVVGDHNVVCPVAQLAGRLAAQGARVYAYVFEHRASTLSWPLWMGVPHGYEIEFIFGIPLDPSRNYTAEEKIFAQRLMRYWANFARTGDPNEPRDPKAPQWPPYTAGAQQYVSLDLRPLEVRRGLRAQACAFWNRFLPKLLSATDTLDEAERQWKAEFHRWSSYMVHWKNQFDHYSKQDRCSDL
Progesterone receptor (Homo sapiens), sequence (P06401 whole entry, looked up): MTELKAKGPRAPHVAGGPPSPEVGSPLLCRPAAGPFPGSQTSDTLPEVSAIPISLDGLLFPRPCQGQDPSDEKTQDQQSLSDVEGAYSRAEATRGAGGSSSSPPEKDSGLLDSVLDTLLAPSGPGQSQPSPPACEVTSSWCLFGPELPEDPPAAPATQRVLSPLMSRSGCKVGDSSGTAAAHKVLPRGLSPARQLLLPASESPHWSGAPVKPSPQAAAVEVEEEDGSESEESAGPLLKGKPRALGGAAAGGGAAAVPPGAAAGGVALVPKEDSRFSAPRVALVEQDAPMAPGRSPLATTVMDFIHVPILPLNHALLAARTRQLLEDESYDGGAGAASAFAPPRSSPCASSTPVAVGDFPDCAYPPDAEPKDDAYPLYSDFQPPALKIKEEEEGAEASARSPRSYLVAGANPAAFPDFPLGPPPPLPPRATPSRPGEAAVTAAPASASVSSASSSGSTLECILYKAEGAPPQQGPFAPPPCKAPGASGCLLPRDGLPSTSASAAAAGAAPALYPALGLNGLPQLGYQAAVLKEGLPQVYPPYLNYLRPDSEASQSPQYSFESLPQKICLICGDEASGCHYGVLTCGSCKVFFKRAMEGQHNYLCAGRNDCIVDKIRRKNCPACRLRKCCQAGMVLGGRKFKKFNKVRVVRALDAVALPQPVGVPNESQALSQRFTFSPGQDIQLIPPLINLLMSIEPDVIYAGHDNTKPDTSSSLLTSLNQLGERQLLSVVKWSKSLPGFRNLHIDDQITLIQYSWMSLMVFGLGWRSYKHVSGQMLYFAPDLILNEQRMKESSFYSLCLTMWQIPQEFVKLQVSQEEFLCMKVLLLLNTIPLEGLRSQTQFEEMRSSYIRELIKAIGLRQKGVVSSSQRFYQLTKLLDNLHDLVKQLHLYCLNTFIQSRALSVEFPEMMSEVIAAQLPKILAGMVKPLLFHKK

OC(c1ccc(Cl)cc1)(c1ccc(Cl)cc1)c1cccnc1
inactive: Potency [1] | Potency [2] | Potency [4] | outcome [5] | Potency [6] | Potency [7] | Potency [9] | Potency [11] | Potency [12]
active: Potency [3] 17.2 µM | Potency [8] 61.1 µM | Potency [10] 61.1 µM

CCOC(=O)CBr
inactive: Potency [1] | Potency [2] | Potency [13] | Potency [14] | Potency [4] | Potency [15] | outcome [5] | Potency [6] | Potency [7] | Potency [16] | Potency [8] | Potency [9] | Potency [17] | Potency [10] | Potency [11] | Potency [12]

CC1Sc2c(C(=O)O)c(=O)c3cc(F)c(N4CCNCC4)cc3n21 (configuration not stated)
inactive: Potency [1] | Potency [2] | Potency [13] | Potency [14] | Potency [4] | Potency [15] | outcome [5] | Potency [6] | Potency [7] | Potency [16] | Potency [18] | Potency [8] | Potency [9] | Potency [10] | Potency [11] | Potency [12]

CCCCCCC#N
inactive: Potency [1] | Potency [2] | Potency [13] | Potency [14] | Potency [4] | Potency [15] | outcome [5] | Potency [6] | Potency [7] | Potency [16] | Potency [18] | Potency [8] | Potency [10] | Potency [11] | Potency [12]

CCCCOC(=O)c1ccccc1C(=O)OCc1ccccc1
inactive and 48.6 µM (active): Potency [16]
inactive and 21.7 µM (active): Potency [10]
inactive: Potency [1] | Potency [2] | Potency [13] | Potency [14] | Potency [4] | Potency [15] | outcome [5] | Potency [7] | Potency [18] | Potency [8] | Potency [9] | Potency [17] | Potency [11] | Potency [12]

CN1[C@@H]2CC[C@H]1CC(OC(=O)c1cc(Cl)cc(Cl)c1)C2 (some centres not stated)
inactive: Potency [1] | Potency [2] | Potency [3] | Potency [4] | Potency [15] | outcome [5] | Potency [6] | Potency [7] | Potency [18] | Potency [8] | Potency [9] | Potency [17] | Potency [10] | Potency [12]

O=[N+]([O-])c1ccc(F)c([N+](=O)[O-])c1
inactive: Potency [2] | Potency [3] | Potency [15] | Potency [6] | Potency [7] | Potency [9] | Potency [10] | max activation [19] -9.38% | Potency [20] | Potency [11] | Potency [12]
active: Potency [1] 30.9 µM | Potency [16] 27.6 µM | Potency [8] 24.6 µM | Potency [17] 27.6 µM

O=C1CN=C(c2ccccc2)c2cc(Cl)ccc2N1CC1CC1
active: Potency [3] 11.4 µM | Potency [10] 25.5 µM | Potency [19] 11.2 µM
inactive: Potency [1] | Potency [2] | Potency [4] | Potency [15] | outcome [5] | Potency [6] | Potency [7] | Potency [16] | Potency [18] | Potency [9] | Potency [17] | Potency [11]

C(=NC1CCCCC1)=NC1CCCCC1
active: Potency [15] 49.3 µM | Potency [8] 13.8 µM | Potency [10] 61.5 µM and 54.5 µM
inactive: Potency [1] | Potency [2] | Potency [3] | Potency [4] | Potency [6] | Potency [7] | Potency [18] | Potency [9] | Potency [11] | Potency [12]

CN1C(=O)NC(=O)C(C)(C2=CCCCC2)C1=O (configuration not stated)
inactive: Potency [1] | Potency [2] | Potency [13] | Potency [14] | Potency [4] | Potency [15] | outcome [5] | Potency [6] | Potency [16] | Potency [18] | Potency [8] | Potency [9] | Potency [10] | max activation [19] -1.51% and -2.62% | Potency [20] | Potency [11] | Potency [12]

O=[N+]([O-])C(Br)(CO)CO
inactive: Potency [1] | Potency [2] | Potency [3] | Potency [14] | Potency [4] | Potency [15] | outcome [5] | Potency [7] | Potency [16] | Potency [18] | Potency [9] | Potency [10] | max activation [19] -5.03% | Potency [20]
active: Potency [8] 61.1 µM | Potency [11] 79.6 µM | Potency [12] 63.3 µM

CC(Cl)Cl
inactive: Potency [1] | Potency [2] | Potency [13] | Potency [14] | Potency [4] | Potency [15] | outcome [5] | Potency [6] | Potency [7] | Potency [16] | Potency [18] | Potency [8] | Potency [9] | Potency [10] | Potency [11] | Potency [12]

O=C1C(=O)c2cccc3cccc1c23
active: Potency [8] 21.7 µM | Potency [10] 54.4 µM
inactive: Potency [1] | Potency [2] | Potency [13] | Potency [14] | Potency [4] | Potency [15] | outcome [5] | Potency [6] | Potency [7] | Potency [16] | Potency [17] | Potency [11] | Potency [12]
